# Screen size: about 5,500 compounds; about 2,000 (36%) were called active. About 18% were inconclusive and are not listed. Some of the results follow. Unmarked numbers belong to inactive results. Rule as the data show it: active = normalized growth mostly below about 0.91 (no sharp cut-off); inconclusive = no clear call, values can overlap the other calls; inactive = mostly above about 0.92.
# Assay: chemical genetic growth profiling, strain panel (AID 1159580);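 also: tested at 20 µM; growth read once vehicle control cultures reached saturation at 30 °C; 1 = growth at the plate median or of vehicle wells; lower values mean less growth of the strain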
# Conditions: growth OD
compound,measurement,setting,value
O=C(Nc1ccccc1)Nc1ccccc1,normalized growth,"S. cerevisiae deletion strains, locus YKL009W, strain mrt4, hits give low values",0.956
same,normalized growth,"S. cerevisiae deletion strains, locus YKL068W, hits give low values",0.975
same,normalized growth,"S. cerevisiae deletion strains, locus YKL085W, strain MDH1 (second series), hits give low values",0.979
same,normalized growth,"S. cerevisiae deletion strains, locus YKL085W, strain MDH1, hits give low values",0.979
same,normalized growth,"S. cerevisiae deletion strains, locus YKL160W, strain elf1, hits give low values",0.95
same,normalized growth,"S. cerevisiae deletion strains, locus YKR001C, strain vps1, hits give low values",0.97
same,normalized growth,"S. cerevisiae deletion strains, locus YKR026C, strain gcn3, hits give low values",0.967
same,normalized growth,"S. cerevisiae deletion strains, locus YKR091W, strain srl3, hits give low values",0.962
same,normalized growth,"S. cerevisiae deletion strains, locus YLL001W, strain dnm1, hits give low values",0.982
same,normalized growth,"S. cerevisiae deletion strains, locus YLL026W, hits give low values",0.958
same,normalized growth,"S. cerevisiae deletion strains, locus YLL041C, strain sdh2, hits give low values",0.982
same,normalized growth,"S. cerevisiae deletion strains, locus YLR027C, strain aat2, hits give low values",0.944
same,normalized growth,"S. cerevisiae deletion strains, locus YLR039C, strain RIC1, hits give low values",1.38 [resistant] (active)
same,normalized growth,"S. cerevisiae deletion strains, locus YLR058C, strain SHM2, hits give low values",0.99
same,normalized growth,"S. cerevisiae deletion strains, locus YLR102C, strain apc9, hits give low values",0.98
same,normalized growth,"S. cerevisiae deletion strains, locus YLR113W, strain HOG1, hits give low values",1.01
same,normalized growth,"S. cerevisiae deletion strains, locus YLR221C, strain rsa3, hits give low values",0.957
same,normalized growth,"S. cerevisiae deletion strains, locus YLR258W, strain gsy2, hits give low values",0.974
same,normalized growth,"S. cerevisiae deletion strains, locus YLR262C, strain YPT6 (second series), hits give low values",0.96
same,normalized growth,"S. cerevisiae deletion strains, locus YLR262C, strain YPT6, hits give low values",1.34
same,normalized growth,"S. cerevisiae deletion strains, locus YLR268W, strain sec22, hits give low values",0.989
same,normalized growth,"S. cerevisiae deletion strains, locus YLR320W, strain mms22, hits give low values",0.99
same,normalized growth,"S. cerevisiae deletion strains, locus YLR342W, strain FKS1 (second series), hits give low values",0.991
same,normalized growth,"S. cerevisiae deletion strains, locus YLR342W, strain FKS1, hits give low values",0.972
same,normalized growth,"S. cerevisiae deletion strains, locus YLR357W, strain rsc2, hits give low values",0.96
same,normalized growth,"S. cerevisiae deletion strains, locus YLR370C, strain arc18, hits give low values",0.932
same,normalized growth,"S. cerevisiae deletion strains, locus YLR371W, strain rom2, hits give low values",0.944
same,normalized growth,"S. cerevisiae deletion strains, locus YLR384C, strain iki3, hits give low values",0.967
same,normalized growth,"S. cerevisiae deletion strains, locus YLR418C, strain cdc73, hits give low values",1.06
same,normalized growth,"S. cerevisiae deletion strains, locus YML016C, strain PPZ1, hits give low values",0.991
same,normalized growth,"S. cerevisiae deletion strains, locus YML032C, strain rad52, hits give low values",0.98
same,normalized growth,"S. cerevisiae deletion strains, locus YML120C, strain ndi1, hits give low values",0.98
same,normalized growth,"S. cerevisiae deletion strains, locus YML124C, strain tub3, hits give low values",0.971
same,normalized growth,"S. cerevisiae deletion strains, locus YMR058W, strain fet3, hits give low values",0.946
same,normalized growth,"S. cerevisiae deletion strains, locus YMR078C, strain ctf18, hits give low values",0.981
same,normalized growth,"S. cerevisiae deletion strains, locus YMR125W, strain sto1, hits give low values",0.949
same,normalized growth,"S. cerevisiae deletion strains, locus YMR129W, hits give low values",0.959
same,normalized growth,"S. cerevisiae deletion strains, locus YMR205C, strain PFK2, hits give low values",0.984
same,normalized growth,"S. cerevisiae deletion strains, locus YMR223W, strain ubp8, hits give low values",0.976
same,normalized growth,"S. cerevisiae deletion strains, locus YMR231W, strain pep5, hits give low values",0.99
same,normalized growth,"S. cerevisiae deletion strains, locus YMR263W, strain SAP30, hits give low values",1
same,normalized growth,"S. cerevisiae deletion strains, locus YMR307W, strain GAS1, hits give low values",1.34
same,normalized growth,"S. cerevisiae deletion strains, locus YNL067W, strain RPL9B, hits give low values",0.996
same,normalized growth,"S. cerevisiae deletion strains, locus YNL071W, strain lat1, hits give low values",0.965
same,normalized growth,"S. cerevisiae deletion strains, locus YNL128W, strain TEP1, hits give low values",1
same,normalized growth,"S. cerevisiae deletion strains, locus YNL183C, strain NPR1, hits give low values",0.949
same,normalized growth,"S. cerevisiae deletion strains, locus YNL209W, strain ssb2, hits give low values",0.966
same,normalized growth,"S. cerevisiae deletion strains, locus YNL233W, strain BNI4, hits give low values",1.05
same,normalized growth,"S. cerevisiae deletion strains, locus YNL248C, strain rpa49, hits give low values",0.921
same,normalized growth,"S. cerevisiae deletion strains, locus YNL250W, strain rad50, hits give low values",0.973
same,normalized growth,"S. cerevisiae deletion strains, locus YNL271C, strain bni1, hits give low values",0.978
same,normalized growth,"S. cerevisiae deletion strains, locus YNL298W, strain CLA4, hits give low values",1.02
same,normalized growth,"S. cerevisiae deletion strains, locus YNL307C, strain MCK1, hits give low values",0.985
same,normalized growth,"S. cerevisiae deletion strains, locus YNL322C, strain KRE1 (second series), hits give low values",0.965
same,normalized growth,"S. cerevisiae deletion strains, locus YNR049C, strain mso1, hits give low values",0.95
same,normalized growth,"S. cerevisiae deletion strains, locus YNR052C, strain pop2, hits give low values",0.993
same,normalized growth,"S. cerevisiae deletion strains, locus YOL012C, strain htz1",0.934
same,normalized growth,"S. cerevisiae deletion strains, locus YOL147C, strain pex11, hits give low values",0.978
same,normalized growth,"S. cerevisiae deletion strains, locus YOR001W, strain rrp6, hits give low values",0.957
same,normalized growth,"S. cerevisiae deletion strains, locus YOR061W, strain CKA2, hits give low values",1.02
same,normalized growth,"S. cerevisiae deletion strains, locus YOR069W, strain VPS5, hits give low values",1
same,normalized growth,"S. cerevisiae deletion strains, locus YOR070C, strain gyp1, hits give low values",0.977
same,normalized growth,"S. cerevisiae deletion strains, locus YOR080W, strain dia2, hits give low values",0.963
same,normalized growth,"S. cerevisiae deletion strains, locus YOR083W, strain WHI5, hits give low values",0.959
same,normalized growth,"S. cerevisiae deletion strains, locus YOR106W, strain vam3, hits give low values",0.902
same,normalized growth,"S. cerevisiae deletion strains, locus YOR136W, strain idh2, hits give low values",0.996
same,normalized growth,"S. cerevisiae deletion strains, locus YOR144C, strain elg1, hits give low values",0.97
same,normalized growth,"S. cerevisiae deletion strains, locus YOR184W, strain ser1, hits give low values",1.03
same,normalized growth,"S. cerevisiae deletion strains, locus YOR231W, strain MKK1, hits give low values",1.01
same,normalized growth,"S. cerevisiae deletion strains, locus YOR265W, strain rbl2, hits give low values",0.964
same,normalized growth,"S. cerevisiae deletion strains, locus YOR270C, strain vph1, hits give low values",0.875
same,normalized growth,"S. cerevisiae deletion strains, locus YOR290C, strain snf2, hits give low values",0.907
same,normalized growth,"S. cerevisiae deletion strains, locus YOR316C, strain cot1, hits give low values",0.989
same,normalized growth,"S. cerevisiae deletion strains, locus YPL051W, strain arl3, hits give low values",0.928
same,normalized growth,"S. cerevisiae deletion strains, locus YPL055C, strain LGE1, hits give low values",1.17
same,normalized growth,"S. cerevisiae deletion strains, locus YPL078C, strain atp4, hits give low values",0.923
same,normalized growth,"S. cerevisiae deletion strains, locus YPL106C, strain sse1, hits give low values",0.932
same,normalized growth,"S. cerevisiae deletion strains, locus YPL240C, strain hsp82, hits give low values",0.967
same,normalized growth,"S. cerevisiae deletion strains, locus YPL241C, strain CIN2, hits give low values",0.998
same,normalized growth,"S. cerevisiae deletion strains, locus YPL256C, strain CLN2, hits give low values",0.985
same,normalized growth,"S. cerevisiae deletion strains, locus YPR119W, strain clb2, hits give low values",0.966
same,normalized growth,"S. cerevisiae deletion strains, locus YPR141C, strain kar3, hits give low values",0.975
same,normalized growth,"S. cerevisiae deletion strains, locus YPR163C, strain tif3, hits give low values",0.987
same,normalized growth,"S. cerevisiae deletion strains, locus YPR167C, strain met16, hits give low values",0.984
same,normalized growth,"S. cerevisiae deletion strains, strain wtn01, hits give low values",0.996
same,normalized growth,"S. cerevisiae strains, strain wild type, hits give low values",1.07

# Reference: PubChem BioAssay AID1159580 (chemical genetic matrix, 2015)
